Screens from PubChem.
Sampled rows, rich in hits. Any-hit rate of the full collection: about 32%.
CYP2C19 activ: activators of human cytochrome P450 2C19 | P33261 | recombinant CYP2C19, luciferin-H EGE luminescence; stronger effect = higher value; 0 = fully inhibited enzyme, 1 = untreated enzyme | activation factor at 5 µM | 96,000 tested, under 10 active;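 active = activation factor of at least 2 at 5 µM in the primary screen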
PostGolgi yeast: growth inhibition of a yeast mutant, post-Golgi transport screen. post-Golgi transport phenotypic cell assay. 98,000 tested, 0.9% active. inhibition, % at 10 µM. AID 739;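 note: yeast cells grown in 1536-well plates; yeast grown about 18 h at 30C before absorbance read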
CYP2C9 inh: inhibitors of human CYP2C9. CYP2C9 Supersomes, luciferin-H conversion, luminescence. inhibition, % at 5 µM. 96,000 tested, 20% active. AID 777;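 active = blocking of liver enzyme CYP2C9 beyond about 50% at 5 µM, limit read from the data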
Target sequence (P11712 whole entry, looked up): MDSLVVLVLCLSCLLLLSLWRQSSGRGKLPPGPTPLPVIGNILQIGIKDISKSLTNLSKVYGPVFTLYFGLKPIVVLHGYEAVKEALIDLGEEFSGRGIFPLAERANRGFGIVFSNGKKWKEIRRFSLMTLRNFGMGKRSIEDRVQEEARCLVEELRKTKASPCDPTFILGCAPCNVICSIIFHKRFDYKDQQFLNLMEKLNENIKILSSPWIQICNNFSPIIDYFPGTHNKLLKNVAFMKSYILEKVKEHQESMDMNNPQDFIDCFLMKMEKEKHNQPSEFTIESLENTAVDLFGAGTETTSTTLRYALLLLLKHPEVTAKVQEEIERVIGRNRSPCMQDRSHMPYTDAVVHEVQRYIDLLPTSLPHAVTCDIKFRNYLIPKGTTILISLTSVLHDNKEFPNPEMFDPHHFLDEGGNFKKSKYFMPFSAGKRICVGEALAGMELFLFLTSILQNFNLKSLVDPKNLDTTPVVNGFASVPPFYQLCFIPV
CYP2C19 inh: human CYP2C19 inhibition. CYP2C19 Supersomes, luciferin-H EGE luminescence, 30 min. inhibition, % at 5 µM. 96,000 tested, 21% active;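 active = CYP2C19 inhibition above a set limit at 5 µM in the primary screen, cut at about 50% in these data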
PostGolgi ctrl: growth of the yeast control strain, post-Golgi counter-screen; efflux-deficient yeast background strain, growth absorbance A615, 16 h; inhibition, % at 10 µM; 98,000 tested, 5% active; AID 738
CYP2C9 act: CYP2C9 (human) activation | recombinant CYP2C9, luciferin-H conversion, luminescence; stronger effect = higher value; factor 1 = untreated enzyme, 0 = blocked | AID 1024 | P11712 | 96,000 tested, 1.4% active | activation factor at 5 µM;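 active = activation factor of 2 or more for CYP2C9 at a 5 µM dose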
Hits are given with their value; – = inactive; · = no result shown. Cut-off read from the data, not from the text of the source, unless noted: active = inhibition above about 30%; inactive = the rest.

SMILES	CYP2C19 activ	PostGolgi yeast	CYP2C9 inh	CYP2C19 inh	PostGolgi ctrl	CYP2C9 act
Cc1n[nH]c(C)c1S(=O)(=O)N1CCCC(C(=O)Nc2ccc3c(c2)OCCO3)C1 (stereo unspecified)	–	–	–	–	–	–
CCn1cc(C(=O)NCCCN2CC(C)CC(C)C2)c2cc(OC)c(OC)cc2c1=O (stereo unspecified)	–	–	–	–	–	–
CCC(=O)Nc1cccc(NC(=S)NC(=O)c2ccccc2Cl)c1	–	–	–	–	–	2.5
COc1ccc(NC(=O)CSc2nnc(-c3ccccn3)n2-c2ccccc2)cc1OC	–	–	–	–	–	–
CCN(c1cccc(C)c1)S(=O)(=O)c1ccc2[nH]c(=O)c(=O)[nH]c2c1	–	–	68.7	–	–	–
Nc1sc(-c2ccccc2)cc1C(=O)O	–	–	64.0	–	–	–
CCN1CCN(CCCNC(=O)C2CCCN(c3nnc(-n4cccc4)s3)C2)CC1 (stereo unspecified)	–	–	–	–	–	–
CCS(=O)(=O)N1CCC(NC(=O)c2cc(OC)cc(OC)c2)CC1	–	–	–	–	–	–
Cc1noc(/C=C/N(C)C)c1S(=O)(=O)N1CCc2ccccc21	–	–	–	66.6	–	–
CCNc1nc2c(c(=O)n(Cc3ccccc3)c(=O)n2C)n1Cc1ccccc1	–	–	90.1	84.3	30.4	–
COc1ccccc1N1CCN(Cc2ccc(Br)o2)CC1	–	–	54.1	93.2	–	–
Cc1nc2ncnn2c(C)c1Cc1ccccc1Cl	–	–	–	86.8	–	–
O=C(c1ccccc1)c1cc2ccccc2o1	–	–	–	–	–	–
COc1cc2nc(COc3ccc(C#N)cc3)n(CC#N)c(=O)c2cc1OC	–	–	–	–	–	–
COc1ccc(NC(=S)Nc2cc(-c3ccccc3)[nH]n2)cc1Cl	–	–	–	–	30.5	–
CN1CCN(c2ccccc2NC(=O)c2ccc(OCc3ccccc3)cc2)CC1	–	–	–	–	–	–
Cc1cccc2sc(NC(=O)CN(C)S(=O)(=O)c3ccc(Br)s3)nc12	–	–	–	62	70	–
CCOC(=O)c1c(NC(=S)NC(=O)c2cnn(CC)c2)sc2c1CCC(C)C2 (stereo unspecified)	–	–	–	–	–	–
Cc1ccc(NC(=O)CSc2nc3ccccc3c3nc(CCc4c(C)n[nH]c4C)nn23)cc1F	–	–	56	–	–	–
COc1ccccc1NC(=O)C(=O)Nc1ccccn1	–	–	–	–	–	2.3
Cc1cc(=O)oc2c(CN3CCCCC3)c(O)c(Cl)cc12	–	38	–	–	–	–
Nc1cc(C(=O)OCC(=O)NCC2CCCO2)ccc1Cl (stereo unspecified)	–	–	–	56	–	–
COc1ccc(N(CC(=O)NC2CCCCCC2)S(=O)(=O)c2c(C)nn(C)c2C)cc1	–	–	50	–	–	–
COc1ccc(NC(=O)c2cc(OC)c(OC)cc2OC)c(S(=O)(=O)N2CCOCC2)c1	–	·	–	–	·	–
CCc1ccc2c(c1)cc(CN(C(=S)Nc1ccc(Cl)cc1)C1CC1)c1nnnn12	–	–	78	–	–	–
SMILES	CYP2C19 activ	PostGolgi yeast	CYP2C9 inh	CYP2C19 inh	PostGolgi ctrl	CYP2C9 act
C=CCSc1ncccc1C(=O)NCc1ccccc1	–	–	–	88	–	–
COc1ccc(C(=O)Nc2cccc(-c3cnc4ccccc4n3)c2)cc1	·	–	·	·	–	·
CCOC(=O)c1cc2sccc2n1CC(=O)OC(C)C	–	–	88	97	–	–
CCOC(=O)NC(NC(=S)Nc1ccccc1[N+](=O)[O-])C(Cl)(Cl)Cl (stereo unspecified)	–	–	93	98	–	–
CCCS(=O)(=O)N1CCC(C(=O)NCCN2CCC(Cc3ccccc3)CC2)CC1	–	–	–	–	–	–
NC(=O)C1(N2CCCCC2)CCN(C(=O)c2ccc(C#CC3(O)CCCCC3)cc2)CC1	–	–	–	–	–	–
Fc1ccc(CSc2nnc(-c3cccnc3)n2Cc2ccco2)cc1	–	–	–	–	–	–
COc1ccc(Cl)cc1NC(=O)Nc1cccc([N+](=O)[O-])c1C	–	–	–	–	42	–
COc1ccc(-n2c(Cc3cccn3C)nnc2SCC(=O)NCCc2ccccc2)cc1	–	–	73.4	–	–	–
CC(C)n1cnc2cc(NCc3ccccn3)ccc21	–	–	–	–	–	–
CN(c1ccc(C(=O)NCc2ccncc2)cc1)S(C)(=O)=O	–	–	–	–	–	–
Cc1nnc(NC(=O)c2ccccc2Br)s1	–	–	55	–	–	–
CC(C)=C(NC(=O)c1ccccc1)C(=O)NCCCC(=O)O	–	–	–	–	–	–
CCOc1ccccc1C(=O)NC1CCN(Cc2nnnn2C2CCCC2)CC1	–	–	–	–	–	–
CCOCCCn1c(C)nc2c(c1=O)c1nc3ccccc3nc1n2CCC1=CCCCC1	–	–	80	73	–	–
O=C(C(Cc1ccccc1)n1cccc1)N1CCN(c2ccccc2)CC1 (stereo unspecified)	–	–	–	95	–	–
CCCC(=O)OCC(=O)Nc1cc(C(C)(C)C)nn1-c1ccccc1	–	–	–	–	–	–
Cc1cccc(C(=O)N2CCC(n3nnc4cc(F)ccc43)CC2)c1	–	–	82	84	–	–
Cc1nc(SCC(=O)Nc2ccc(C)c(F)c2)c2oc3ccccc3c2n1	–	–	93.0	79.4	–	–
Clc1ccc2[nH]c3c(N4CCC5(CC4)OCCO5)ncnc3c2c1	–	–	72.9	75.9	–	–
O=S(=O)(c1ccc2c(c1)nc(COc1ccc(Cl)cc1)n2CC1CCCO1)N1CCOCC1 (stereo unspecified)	–	–	–	–	–	–
O=c1c2ccsc2ncn1Cc1ccc(Cl)cc1	–	–	54	61	–	–
O=C(COc1ccc(S(=O)(=O)N2CCOCC2)cc1)Nc1ccccc1C(F)(F)F	–	–	–	–	–	–
CCOC(=O)c1cc(-c2ccc(C)cc2)n(CC(=O)NCc2ccco2)c1C	–	–	77	83	–	–
O=C(c1cc2c(s1)-c1ccccc1OC2)N1CCN(c2ccccn2)CC1	–	–	–	–	–	–
CCOC(=O)C1CCN(C(=O)c2ccc3c(c2)OCO3)CC1	–	–	–	–	–	–
COCCNc1oc(-c2ccc(Cl)cc2)nc1C#N	–	–	73	79	–	–
